Data on 12 compounds can be found in PubChem BioAssay (EPA / NIEHS).

What is called AC50 is the concentration giving half of the maximal activity seen.

The structures appear in SMILES notation. Results filed as inconclusive are left out. Calls of active or inactive are those of the source. The calls were made as follows, unless noted: active = hit-call score of the fitted dose curve at least 0.9, where 1 is the maximum; inactive = score below 0.9.

Test [1] has as its target Hepatocyte nuclear factor 4-alpha (Homo sapiens) (UniProt P41235). Put plainly: ATG_HNF4a_TRANS: Attagene TRANS-FACTORIAL HepG2 Assay for human Hepatocyte Nuclear Factor 4 alpha (HNF4a) (AID 2282982; active = hit-call score of the fitted dose curve at least 0.9, where 1 is the maximum). The conditions noted are these: HepG2 HNF4a transactivation reporter, mRNA readout. Put shortly: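 Readout is fluorescent reporter-transcript fragments resolved by capillary electrophoresis after RT-PCR from HepG2 cells dosed for 24 h. Cells carried transfected GAL4-UAS reporter constructs measuring exogenous NR-GAL4 chimera activity; DMSO served as baseline.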

Test [2] is described as follows: ATG_M_06_TRANS: Attagene TRANS-FACTORIAL HepG2 Assay for M06 Transcription Factor (Internal Marker) (AID 2282983; active = hit-call score of the fitted dose curve at least 0.9, where 1 is the maximum;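 as to AC50: potency for rise in reporter mRNA above DMSO baseline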). The conditions noted are these: HepG2 Attagene TRANS M06 internal marker reporter. The essentials:
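Measured by capillary electrophoresis of fluorescently labelled RT-PCR products, this endpoint reflects reporter mRNA in HepG2 cells harbouring exogenous NR-GAL4 reporter constructs after 24 h exposure, with DMSO as baseline.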

Test [3] concerns the target Nuclear receptor subfamily 4 group A member 2 (Homo sapiens) (UniProt P43354). As to the kind of experiment: ATG_NURR1_TRANS: Attagene TRANS-FACTORIAL HepG2 Assay for human Nuclear Receptor Related Protein 1 (NURR1) (AID 2282985; active = hit-call score of the fitted dose curve at least 0.9, where 1 is the maximum). The settings on record: HepG2 Attagene TRANS reporter, mRNA readout. Put shortly:
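Transient transfection of HepG2, human liver cells, with multiple GAL4-UAS reporter transcription units. Cells dosed 24 h, RNA isolated, reverse-transcribed, PCR-amplified, FAM-labelled, HpaI-digested, sized by capillary electrophoresis. DMSO served as negative control.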

Test [4] addresses Transcriptional activator Myb (Homo sapiens) (UniProt P10242). Put plainly: ATG_Myb_CIS: Attagene CIS-FACTORIAL HepG2 Assay for human Myeloblastosis (Myb) Proto-Oncogene Transcription Factor (AID 2282986). The settings on record: HepG2 Attagene CIS-FACTORIAL Myb reporter transcription; actives raise or lower the signal. The essentials: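 Reporter mRNA is quantified by RT-PCR and capillary electrophoresis 24 h after dosing HepG2 cells transfected with cis-regulated reporter units, which track endogenous transcription factor activity. Gain and loss of signal are fitted versus DMSO baseline.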

Test [5] addresses Nuclear respiratory factor 1 (Homo sapiens) (UniProt Q16656). Put plainly: ATG_NRF1_CIS: Attagene CIS-FACTORIAL HepG2 Assay for human Nuclear Respiratory Factor 1 (NRF1) Orphan Gene (AID 2282987). The conditions noted are these: HepG2 NRF1 cis-element reporter, Attagene multiplex; actives raise or lower the signal. The essentials: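 Endogenous NRF1-driven reporter transcription in transfected HepG2 cells after 24 h treatment. Readout: RT-PCR products, 6-FAM labelled and resolved by capillary electrophoresis; changes fitted both directions relative to DMSO.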

Test [6] in a line: ATG_NFI_CIS: Attagene CIS-FACTORIAL HepG2 Assay for human Nuclear Factor I (NFI) (AID 2282989). The conditions noted are these: HepG2 cis-regulatory reporter, NFI response element transcription; actives raise or lower the signal. Put shortly: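 Transfected HepG2 liver cells, exposed 24 h, supplied total RNA for oligo(dT) reverse transcription and reporter-specific PCR. Labelled, HpaI-cut fragments were sized by capillary electrophoresis; DMSO set the baseline for bidirectional fitting.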

Test [7] addresses Myc proto-oncogene protein (Homo sapiens) (UniProt P01106). Put plainly: ATG_Myc_CIS: Attagene CIS-FACTORIAL HepG2 Assay for human Myelocytomatosis (Myc) Proto-Oncogene Transcription Factor (AID 2282990). The settings on record: HepG2, Attagene cis-reporter transcription factor activity; actives raise or lower the signal. Put shortly: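 After 24 h chemical treatment of HepG2 cells carrying multiplexed cis-regulated reporter constructs, reporter transcripts quantified by RT-PCR and capillary electrophoresis of fluorescent fragments. Gain or loss fitted against DMSO baseline.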

A short description of test [8]: ATG_NRF2_ARE_CIS: Attagene CIS-FACTORIAL HepG2 Assay for human Nuclear Factor Erythroid 2 Related Factor 2 (NFR2) response to Antioxidant Response Elements (ARE) (AID 2282992). The settings on record: HepG2 Attagene ARE/NRF2 reporter, transcription factor activity; actives raise or lower the signal. The essentials: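 Multiplexed reporter mRNA profiling in HepG2 after a 24 h chemical exposure. Curves fitted in both directions relative to DMSO negative control.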

A short description of test [9]: ATG_Oct_MLP_CIS: Attagene CIS-FACTORIAL HepG2 Assay for human Octamer-Binding Transcription Factor (Oct) (AID 2282993). The conditions noted are these: HepG2 Attagene cis-factorial Oct reporter, mRNA; actives raise or lower the signal. The essentials: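 Using HepG2 cells bearing transfected cis-reporter constructs, mRNA induction was read after 24 h by fluorescent RT-PCR and capillary electrophoresis, with DMSO defining baseline for gain- or loss-of-signal fits.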

A short description of test [10]: BSK_3C_TissueFactor: BioMAP Diversity Plus: 3C Assay for Tissue Factor Biomarker Activity (AID 2282997). The conditions noted are these: BioMAP 3C HUVEC, tissue factor biomarker readout; actives raise or lower the signal. Put shortly: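 Values derive from bidirectional curve fitting against DMSO of Tissue Factor ELISA signals, taken 24 h after dosing primary human umbilical vein endothelial cells.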

A short description of test [11]: BSK_3C_uPAR: BioMAP Diversity Plus: 3C Assay for Urokinase-type plasminogen activator receptor (uPAR) Biomarker Activity (AID 2282998). The conditions noted are these: BioMAP 3C HUVEC, uPAR biomarker ELISA; actives raise or lower the signal. The essentials: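 In this endothelial cell-based assay, human umbilical vein primary cells were treated with chemicals and harvested at 24 h. uPAR was quantified using ELISA, with gains or losses fitted relative to DMSO controls.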
Background: In an ELISA, binding on a coated surface is turned into a signal by an enzyme label.

Test [12] in a line: BSK_4H_Eotaxin3: BioMAP Diversity Plus: 4H Assay for Eotaxin 3 Biomarker Activity (AID 2283000).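 As to outcome: CCL26 protein level quantified by ELISA in parallel with SRB cytotoxicity check.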 The settings on record: primary human endothelial cells (HUVEC); actives raise or lower the signal. The essentials: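 Endothelial primary cells (human umbilical vein) exposed to compound for 24 h. ELISA detection of Eotaxin-3.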
Read-out in test [13]: Intercellular Adhesion Molecule 1 (ICAM1), ICAM1 (gene 3383)
As to the kind of experiment: BSK_3C_ICAM1: BioMAP Diversity Plus: 3C Assay for Intercellular Adhesion Molecule 1 (ICAM1) Biomarker Activity (AID 2283003). The conditions noted are these: primary human endothelial cells (HUVEC); actives raise or lower the signal. The essentials:
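ICAM-1 levels measured by ELISA after HUVEC cultures in the 3C system had been dosed for 24 h. Gain or loss of signal relative to DMSO was fitted in both directions.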

Test [14] can be described thus: ATG_NF_kB_CIS: Attagene CIS-FACTORIAL HepG2 Assay for human Nuclear Factor Kappa B (NF-kB) (AID 2282991). The settings on record: HepG2 Attagene cis-factorial NF-kB reporter mRNA; actives raise or lower the signal. Put shortly: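 Readout is reporter transcript level, gain or loss versus DMSO, measured 24 h post-dose via RT-PCR, fluorescent labelling and capillary electrophoresis. Human HepG2 liver cells carried transiently transfected CIS reporter constructs reflecting endogenous factors.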

Test [15] deals with Cellular tumor antigen p53 (Homo sapiens) (UniProt P04637). As to the kind of experiment: ATG_p53_CIS: Attagene CIS-FACTORIAL HepG2 Assay for human p53 Transcription Factor (AID 2282994). The conditions noted are these: HepG2 p53 cis-element reporter, Attagene mRNA; actives raise or lower the signal. Put shortly: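 Multiplexed reporter mRNA assay in human HepG2 liver cells; cis-regulated units report endogenous factor activity. Values come from bidirectional curve fitting against DMSO negative control after 24 h treatment.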
Cellular tumor antigen p53 (Homo sapiens), sequence (P04637 whole entry, looked up): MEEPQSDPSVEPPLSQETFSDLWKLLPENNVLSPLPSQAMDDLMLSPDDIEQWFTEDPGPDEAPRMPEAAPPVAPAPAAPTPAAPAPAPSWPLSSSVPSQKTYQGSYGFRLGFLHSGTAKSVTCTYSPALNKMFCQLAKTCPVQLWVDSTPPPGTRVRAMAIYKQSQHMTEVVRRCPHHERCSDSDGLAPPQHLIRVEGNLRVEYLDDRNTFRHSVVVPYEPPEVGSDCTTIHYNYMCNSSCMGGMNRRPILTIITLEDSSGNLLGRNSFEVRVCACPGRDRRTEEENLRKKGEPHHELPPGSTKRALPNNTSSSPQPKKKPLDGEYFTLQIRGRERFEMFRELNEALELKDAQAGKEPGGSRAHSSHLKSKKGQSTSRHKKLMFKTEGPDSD

The target of test [16] is human Peroxisome Proliferator-activated Receptor alpha (PPARa), PPARA (gene 5465) (UniProt Q07869). As to the kind of experiment: ATG_PPARa_TRANS: Attagene TRANS-FACTORIAL HepG2 Assay for human Peroxisome Proliferator-activated Receptor alpha (PPARa) (AID 2283001; active = hit-call score of the fitted dose curve at least 0.9, where 1 is the maximum;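 as to AC50: potency for gain of reporter signal over DMSO so agonist or activator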). Put shortly:
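Read-out is fluorescence of reporter cDNA fragments resolved by capillary electrophoresis after RT-PCR. Human HepG2 liver cells carried transfected PPARa-Gal4 chimera and GAL4-UAS reporter units, treated 24 h; activity scored as increase over DMSO.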

Test [17] has as its target human Peroxisome Proliferator-activated Receptor delta (PPARd), PPARD (gene 5467) (UniProt Q03181). As to the kind of experiment: ATG_PPARd_TRANS: Attagene TRANS-FACTORIAL HepG2 Assay for human Peroxisome Proliferator-activated Receptor delta (PPARd) (AID 2283002; active = hit-call score of the fitted dose curve at least 0.9, where 1 is the maximum). Put shortly: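 Read-out is induced reporter mRNA, quantified by RT-PCR with fluorescent labelling and capillary electrophoresis after 24 h dosing. Cells are HepG2 transiently carrying multiple GAL4-UAS reporter units driven by exogenous NR-GAL4 chimeras; DMSO serves as baseline.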

Test [18] can be described thus: ATG_M_32_TRANS: Attagene TRANS-FACTORIAL HepG2 Assay for M32 Transcription Factor (Internal Marker) (AID 2282984; active = hit-call score of the fitted dose curve at least 0.9, where 1 is the maximum;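 also: transcript level of a background control reporter unit measured by RT-PCR and capillary electrophoresis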). The settings on record: HepG2 Attagene TRANS M32 internal marker reporter. Put shortly: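 Measures reporter mRNA induction in human HepG2 liver cells after 24 h chemical treatment. Transcripts from transiently transfected GAL4-UAS reporter units are amplified, fluorescently labelled and sized by capillary electrophoresis; gain of signal relative to DMSO.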

human Peroxisome Proliferator-activated Receptor alpha (PPARa), PPARA (gene 5465), sequence (Q07869 whole entry, looked up, the tested form may be a part): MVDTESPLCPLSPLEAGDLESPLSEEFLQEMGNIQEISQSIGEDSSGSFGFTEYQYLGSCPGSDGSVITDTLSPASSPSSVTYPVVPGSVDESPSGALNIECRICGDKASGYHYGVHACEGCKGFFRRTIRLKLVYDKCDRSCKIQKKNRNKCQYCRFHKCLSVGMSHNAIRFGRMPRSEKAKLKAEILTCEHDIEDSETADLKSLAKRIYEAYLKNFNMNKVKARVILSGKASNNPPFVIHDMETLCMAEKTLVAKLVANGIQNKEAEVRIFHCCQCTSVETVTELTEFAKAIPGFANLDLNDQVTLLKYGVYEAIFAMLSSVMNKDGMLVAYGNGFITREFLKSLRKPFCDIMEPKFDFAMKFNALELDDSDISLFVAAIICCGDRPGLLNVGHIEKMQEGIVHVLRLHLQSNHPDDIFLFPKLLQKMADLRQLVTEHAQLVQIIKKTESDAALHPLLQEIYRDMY
Myc proto-oncogene protein (Homo sapiens), sequence (P01106 whole entry, looked up, the tested form may be a part): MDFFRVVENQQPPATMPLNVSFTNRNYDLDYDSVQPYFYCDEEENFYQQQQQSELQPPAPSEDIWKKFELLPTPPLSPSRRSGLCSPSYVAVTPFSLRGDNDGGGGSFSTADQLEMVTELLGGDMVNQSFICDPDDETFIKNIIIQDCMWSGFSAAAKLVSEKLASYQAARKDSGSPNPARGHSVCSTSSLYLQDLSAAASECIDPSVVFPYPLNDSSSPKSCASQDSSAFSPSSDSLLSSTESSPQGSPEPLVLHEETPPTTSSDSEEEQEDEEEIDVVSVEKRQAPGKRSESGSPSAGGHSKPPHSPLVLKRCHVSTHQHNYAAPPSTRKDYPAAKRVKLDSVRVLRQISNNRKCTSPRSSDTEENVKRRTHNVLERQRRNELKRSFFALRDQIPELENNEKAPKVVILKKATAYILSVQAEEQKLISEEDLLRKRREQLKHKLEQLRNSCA
Nuclear respiratory factor 1 (Homo sapiens), sequence (Q16656 whole entry, looked up): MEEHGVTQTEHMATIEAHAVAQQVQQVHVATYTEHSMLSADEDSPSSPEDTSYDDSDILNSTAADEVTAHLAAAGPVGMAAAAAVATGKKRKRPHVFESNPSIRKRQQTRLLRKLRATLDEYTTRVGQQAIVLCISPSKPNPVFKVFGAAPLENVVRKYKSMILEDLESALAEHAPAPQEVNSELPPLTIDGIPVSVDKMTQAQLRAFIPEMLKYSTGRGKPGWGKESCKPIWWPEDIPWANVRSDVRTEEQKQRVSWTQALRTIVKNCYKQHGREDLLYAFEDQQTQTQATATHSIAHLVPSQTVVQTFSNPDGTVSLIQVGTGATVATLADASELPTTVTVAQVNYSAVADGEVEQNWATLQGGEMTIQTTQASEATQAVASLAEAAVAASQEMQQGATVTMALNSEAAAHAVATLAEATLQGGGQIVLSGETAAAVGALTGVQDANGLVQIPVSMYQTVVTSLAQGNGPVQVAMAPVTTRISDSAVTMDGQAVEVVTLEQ
Hepatocyte nuclear factor 4-alpha (Homo sapiens), sequence (P41235 whole entry, looked up, the tested form may be a part): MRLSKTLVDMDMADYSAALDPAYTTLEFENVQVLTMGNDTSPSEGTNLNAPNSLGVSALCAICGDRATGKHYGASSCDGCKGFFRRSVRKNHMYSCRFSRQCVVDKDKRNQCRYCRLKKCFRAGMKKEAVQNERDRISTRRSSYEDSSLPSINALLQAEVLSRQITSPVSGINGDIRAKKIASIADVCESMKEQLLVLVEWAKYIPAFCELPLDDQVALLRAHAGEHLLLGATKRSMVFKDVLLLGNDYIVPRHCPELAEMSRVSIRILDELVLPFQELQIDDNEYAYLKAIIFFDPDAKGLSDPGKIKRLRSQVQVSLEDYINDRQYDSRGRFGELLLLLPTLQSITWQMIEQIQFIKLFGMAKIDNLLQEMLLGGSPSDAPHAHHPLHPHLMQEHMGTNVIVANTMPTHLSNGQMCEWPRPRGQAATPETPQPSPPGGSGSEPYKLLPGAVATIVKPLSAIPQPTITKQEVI
human Peroxisome Proliferator-activated Receptor delta (PPARd), PPARD (gene 5467), sequence (Q03181 whole entry, looked up, the tested form may be a part): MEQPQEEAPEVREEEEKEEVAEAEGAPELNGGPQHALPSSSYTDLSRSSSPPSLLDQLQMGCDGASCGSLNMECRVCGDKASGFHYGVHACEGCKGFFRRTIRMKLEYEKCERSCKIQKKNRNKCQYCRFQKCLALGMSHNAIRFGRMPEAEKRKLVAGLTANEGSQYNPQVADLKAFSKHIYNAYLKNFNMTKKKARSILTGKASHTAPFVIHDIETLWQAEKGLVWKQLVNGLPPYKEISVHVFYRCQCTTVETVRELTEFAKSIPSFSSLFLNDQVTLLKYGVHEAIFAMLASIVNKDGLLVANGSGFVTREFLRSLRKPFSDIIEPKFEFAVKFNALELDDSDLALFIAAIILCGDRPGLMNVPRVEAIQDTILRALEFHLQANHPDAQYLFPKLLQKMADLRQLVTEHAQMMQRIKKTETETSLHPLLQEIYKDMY
Transcriptional activator Myb (Homo sapiens), sequence (P10242 whole entry, looked up): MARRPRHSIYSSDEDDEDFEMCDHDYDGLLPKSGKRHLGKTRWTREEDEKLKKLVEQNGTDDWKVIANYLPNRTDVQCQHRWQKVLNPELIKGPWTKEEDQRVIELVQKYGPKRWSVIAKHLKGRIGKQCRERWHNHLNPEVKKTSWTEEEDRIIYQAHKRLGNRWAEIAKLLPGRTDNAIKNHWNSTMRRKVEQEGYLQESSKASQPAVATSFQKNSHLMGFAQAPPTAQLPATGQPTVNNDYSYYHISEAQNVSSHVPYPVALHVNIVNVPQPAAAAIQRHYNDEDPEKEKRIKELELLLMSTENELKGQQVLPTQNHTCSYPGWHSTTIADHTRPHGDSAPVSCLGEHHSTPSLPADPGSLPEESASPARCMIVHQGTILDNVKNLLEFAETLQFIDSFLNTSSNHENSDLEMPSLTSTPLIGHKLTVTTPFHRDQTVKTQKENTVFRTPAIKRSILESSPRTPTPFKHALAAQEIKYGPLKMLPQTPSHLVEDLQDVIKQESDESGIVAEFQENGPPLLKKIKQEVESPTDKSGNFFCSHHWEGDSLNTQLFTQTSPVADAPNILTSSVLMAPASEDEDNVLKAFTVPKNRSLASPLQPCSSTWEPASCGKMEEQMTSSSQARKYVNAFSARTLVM
Nuclear receptor subfamily 4 group A member 2 (Homo sapiens), sequence (P43354 whole entry, looked up, the tested form may be a part): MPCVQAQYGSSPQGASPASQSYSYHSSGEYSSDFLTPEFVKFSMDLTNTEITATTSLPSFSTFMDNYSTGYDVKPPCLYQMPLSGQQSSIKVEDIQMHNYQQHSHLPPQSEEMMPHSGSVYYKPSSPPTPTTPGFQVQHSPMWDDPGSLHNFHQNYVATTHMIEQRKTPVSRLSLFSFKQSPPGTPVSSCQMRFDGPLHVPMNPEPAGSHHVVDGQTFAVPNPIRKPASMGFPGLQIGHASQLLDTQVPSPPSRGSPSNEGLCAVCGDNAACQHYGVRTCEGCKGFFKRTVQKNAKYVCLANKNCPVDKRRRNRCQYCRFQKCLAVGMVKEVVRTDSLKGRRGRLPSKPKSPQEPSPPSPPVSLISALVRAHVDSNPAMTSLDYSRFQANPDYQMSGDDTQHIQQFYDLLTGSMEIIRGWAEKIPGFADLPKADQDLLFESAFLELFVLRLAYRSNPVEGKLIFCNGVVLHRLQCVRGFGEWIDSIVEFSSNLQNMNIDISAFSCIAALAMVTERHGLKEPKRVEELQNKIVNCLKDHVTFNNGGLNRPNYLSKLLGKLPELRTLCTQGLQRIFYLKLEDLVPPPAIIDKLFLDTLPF

Turning to `CC1(C)Cc2cccc(O)c2O1`, the compound was classed as inactive in test [1], in [2], in [3], in [4], in [5] and in [6]. In addition, the call in test [7], in [8], in test [9], in test [10], in [11] and in test [12] was inactive. The outcome in test [13] was inactive.
On to `COP(=S)(OC)Oc1cc(Cl)c(Cl)cc1Cl`, for which the result in test [1], in test [2], in test [3], in test [4], in test [5] and in [6] was inactive. Also, the compound was classed as inactive in [7], in [14], in test [9], in [15], in test [11] and in test [17]. Moreover, in test [13], the result was inactive. Besides, the AC50 in [8] was 34.1 µM (active); in [10] it was 2.21 µM (active); in [12] it was 20 µM (active); in [16] it was 100 µM (active).
As for `COc1ccc(OC)c(C=O)c1`, the compound was classed as inactive in test [1], in test [18], in test [3], in test [4], in test [5] and in test [6]. The compound was classed as inactive in test [7], in test [14], in test [8], in [9], in test [15] and in test [17].
With `COc1ccc(C=O)cc1`, the compound was called inactive in test [1], in test [2], in test [4], in test [5], in test [6] and in test [7]. Moreover, the compound was classed as inactive in test [14], in [8], in [15], in test [16] and in [17].
As to `C(=NC1CCCCC1)=NC1CCCCC1`, the compound was classed as inactive in test [1], in [2], in [4], in test [5], in [6] and in test [7]. For the same compound, the call in test [14], in [8] and in test [15] was inactive. For the same compound, the AC50 in [9] is 5.24 µM (active); in test [10], 34 µM (active); in [11], 9.69 µM (active); in test [12] it was 6.27 µM (active).
`CCOC(=O)CP(=O)(OCC)OCC`: the call in [1], in test [18], in test [3], in test [4], in test [5] and in test [6] was inactive. For the same compound, the compound was classed as inactive in test [7], in test [14], in test [8], in test [9] and in test [15].
Regarding `C[C@@H](Oc1ccc(Cl)cc1Cl)C(=O)O`, the result in test [1], in test [2], in [3], in [4], in test [5] and in [6] was inactive. Further, the outcome in [7], in test [14], in [8], in [9], in test [15] and in test [16] was inactive.
With `COP(=S)(OC)Oc1ccc(S(=O)(=O)N(C)C)cc1`, the outcome in test [1], in test [2], in test [4], in test [5], in test [6] and in test [7] was inactive. The outcome in test [9], in [15], in test [10], in test [11], in test [12] and in [16] was inactive. Also, the AC50 in test [8] is 35.2 µM (active).
In the case of `ClCCBr`, the compound was classed as inactive in [2], in test [18], in [3], in [4], in test [5] and in test [6]. For the same compound, the result in [7], in test [14], in test [8], in test [9], in test [15] and in test [16] was inactive. Also, in test [17], the call was inactive.
On to `CCCCP(CCCC)CCCC`, for which the outcome in test [1], in [4], in test [5], in test [6], in test [7] and in test [14] was inactive. In addition, the compound was classed as inactive in [8], in test [15] and in test [17].
As to `Clc1ccc(COC(Cn2ccnc2)c2ccc(Cl)cc2Cl)cc1` (stereo not drawn), the compound was called inactive in test [2], in test [18], in test [3], in [4], in test [5] and in test [6]. Also, the compound was called inactive in test [7], in test [14], in test [15] and in [17]. The AC50 is 6.8 µM (active) in test [8] and 0.0853 µM (active) in [16].
Consider `Nc1ccc(Cl)cc1C(=O)c1ccccc1`, for which the AC50 in [2] is 160 µM (active). Also, the compound was called inactive in [18], in test [4], in test [5], in [6], in test [7] and in test [14]. For the same compound, the outcome in test [8], in test [9], in test [15], in [16] and in test [17] was inactive.
